The full list was thinned out, with hits kept by preference.
MARV entry inh: qHTS for inhibitors of binding or entry into cells for Marburg Virus. Marburg virus pseudotyped entry inhibition, cell reporter. AID 540276, 2011. 1.8% of 300,000 active. Potency, µM (highest dose often 37.8 µM), actives largely listed as inhibitors; calls by dose curve; tested in HEK293 cells
Cycloheximide cs: Cycloheximide Counterscreen for Small Molecule Inhibitors of Shiga Toxin; cell reporter, cycloheximide protein synthesis inhibition counterscreen; max response, %; 12% of 300,000 active; AID 2314, 2010; in the data active = max response mostly above about 13%, no sharp cut-off; inactive = mostly below about 14%; note: read at 38.3 µM for the half of the compounds with a filed dose
Shiga inhibitor: A qHTS for Small Molecule Inhibitors of Shiga Toxin; Vero cells, Shiga toxin protein synthesis inhibition reporter; inhibition, % at 38.7 µM; AID 2315, 2010; 9.2% of 290,000 active; in the data active = inhibition mostly above about 28%, no sharp cut-off; inactive = mostly below about 43%
Lassa entry inh: qHTS for Inhibitors of binding or entry into cells for Lassa Virus; Lassa virus pseudotype entry inhibition, cell reporter; Potency, µM (top dose mostly 37.9 µM), usual class: inhibitors; 1.2% of 300,000 active; calls by dose curve; tested in HEK293 cells; note: nearly all actives have a fitted effect of over 50% in size
AMA1 RON2 block: qHTS for Inhibitors of AMA1-RON; Towards Development of Antimalarial Drug Lead: Primary Screen. Plasmodium falciparum AMA1 (3D7) - RON2 peptide interaction. AlphaScreen AMA1-biotinylated RON2 peptide binding. 0.2% of 360,000 active. Potency, µM (highest dose often 58.2 µM), usual class: inhibitors. AID 720542, 2013; active = well fitted inhibition curve with a large enough effect; inconclusive = small, poorly fitted or top-dose-only effect; inactive = no such curve, though single readings can be large or run the other way; note: nearly all actives have a fitted effect of over 45% in size
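AMA1 (3D7) with his tag at 25 nM final met compounds first, then biotinylated RON2 peptide at 25 nM; detection used donor plus acceptor beads, 10 µg/mL apiece, read by AlphaScreen after 30 min at room temperature.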
Large screens that a line does not name were inactive.

CCCC(=O)Nc1ccc(C(=O)NCCc2ccc(F)cc2)cc1	MARV entry inh inconclusive, Cycloheximide cs 24.0
Cc1cc(C)n(CCCNC(=O)c2cc(COc3ccc(C)c(C)c3)on2)n1	none
COc1ccc(/C=C2\N=C(SC)NC2=O)cc1	Shiga inhibitor 120
COc1cccc(NC(=O)Nc2ccc(Cc3ccncc3)cc2)c1	MARV entry inh inconclusive
CCOC(=O)c1ccc2oc(=O)n(Cc3ccccc3)c2c1	none (no result: MARV entry inh, Cycloheximide cs, Shiga inhibitor, AMA1 RON2 block)
Cn1c(=NC(=O)C2=NNC(=O)CC2)sc2ccccc21	Cycloheximide cs 28, Shiga inhibitor 45
O=C(/C=C/c1ccccc1Cl)N1CCOCC1	Cycloheximide cs 19 (no result: MARV entry inh, Lassa entry inh)
Cc1ccc(NC(=O)CC2COc3ccccc3O2)cc1 (stereo not given)	Cycloheximide cs 31, Shiga inhibitor 54
CCOc1cc(CNC(=O)c2ccc3c(c2)N(C)C(=O)C2CCCCN32)cc(OCC)c1OCC (stereo not given)	none (no result: MARV entry inh, Cycloheximide cs, Shiga inhibitor, AMA1 RON2 block)
CC(C)C[C@H](N)c1nnc(S(=O)(=O)Cc2cccc(F)c2)o1	MARV entry inh inconclusive, Cycloheximide cs 32
O=C(CSc1nc2ccccc2c(=O)n1-c1ccc(F)cc1F)Nc1ccc2c(c1)CCC2	MARV entry inh inconclusive, Cycloheximide cs 59, Shiga inhibitor 80, Lassa entry inh inconclusive
COc1cc(C(=O)Nc2ccc(-c3nnc(-c4ccco4)o3)cc2)cc(OC)c1OC	MARV entry inh inconclusive
N/C(=N\OC(=O)c1cccc(Cl)c1)c1ccccn1	MARV entry inh 3.7µM, Cycloheximide cs 42, Lassa entry inh 7.9µM
CN(Cc1ccccc1)C(=O)c1ccc(NC(=O)Cc2ccc(NC(=O)C3CCCN(S(=O)(=O)c4cccc([N+](=O)[O-])c4)C3)cc2)cc1 (stereo not given)	none (no result: MARV entry inh, Cycloheximide cs, Shiga inhibitor, Lassa entry inh)
CCn1cc(C(=O)N2CCCC(CO)(Cc3ccccc3C)C2)cn1 (stereo not given)	none
CC(OCCN1CCCC1)(c1ccc(F)cc1)c1ccc(F)cc1	MARV entry inh inconclusive, Lassa entry inh 2µM
COc1cccc(-c2nc3ccc(C(=O)NC(C)Cc4cccnc4)cc3o2)c1 (stereo not given)	Cycloheximide cs 29, Shiga inhibitor 28 (no result: MARV entry inh, Lassa entry inh)
CCc1ccc(-c2cc(C)no2)cc1S(=O)(=O)N1CCN(c2ccccc2)CC1	MARV entry inh inconclusive
S=C(NCC1CCCO1)Nc1ccc(Cl)cc1Cl (stereo not given)	Cycloheximide cs 46, Shiga inhibitor 143, Lassa entry inh inconclusive
C/C(=N\NC(=O)OC(C)(C)C)c1ccccc1Br	Cycloheximide cs 59, Shiga inhibitor 63
COc1ccc(CCNC(=O)c2c(C)nn(CC(C)C)c2Cl)cc1	Lassa entry inh 2.2µM
CCCC(=O)Nc1ccc(C(=O)NN=C(C2CC2)C2CC2)cc1	none
COc1cc(C=C2C(=O)NC(=O)NC2=O)ccc1OCc1ccc([N+](=O)[O-])cc1	Cycloheximide cs 59, Shiga inhibitor 102
CN(C)S(=O)(=O)N1CCC(Oc2ccc(C(=O)N3CCCCCC3)cc2)CC1	none (no result: MARV entry inh, Cycloheximide cs, Shiga inhibitor, Lassa entry inh)
O=c1c(-c2ccc(Cl)cc2)coc2c(CN3CCOCC3)c(O)ccc12	MARV entry inh inconclusive, Lassa entry inh inconclusive
O=C(Nc1ccc2oc(-c3ccccc3F)nc2c1)c1ncn[nH]1	Cycloheximide cs 52, Shiga inhibitor 80 (no result: Lassa entry inh)
Cc1ccc2[nH]c(C(=O)N/N=C/c3ccccc3O)c(C)c2c1	Cycloheximide cs 25, Shiga inhibitor 61 (no result: MARV entry inh, Lassa entry inh)
COc1cc(NC(=O)CC(C)S(=O)(=O)c2cc3c4c(c2)CCN4C(=O)CC3)cc(OC)c1 (stereo not given)	none (no result: MARV entry inh, Cycloheximide cs, Shiga inhibitor, AMA1 RON2 block)
O=S(=O)(O)c1cc(O)c2cc(Nc3ccccc3)ccc2c1	MARV entry inh inconclusive (no result: Cycloheximide cs, Shiga inhibitor)
COCC1CCN(Cc2nc(Cc3ccccc3Cl)no2)CC1	MARV entry inh inconclusive
O=C1N(Cc2ccccc2Cl)c2ccccc2C1(O)c1c[nH]c2ccccc12 (stereo not given)	none (no result: Cycloheximide cs, Shiga inhibitor, AMA1 RON2 block)
O=S(=O)(c1ccccc1Br)N(Cc1ccccc1)Cc1ccco1	none (no result: MARV entry inh, Lassa entry inh, AMA1 RON2 block)
CCn1cc(-c2csc(N)n2)c(C)n1	none
Cc1c(C(=O)OC2CCC(C)CC2)[nH]c2c1C(=O)CCC2 (stereo not given)	MARV entry inh inconclusive, Cycloheximide cs 43, Shiga inhibitor 76, Lassa entry inh inconclusive
COCCOC(=O)c1[nH]c2c(c1C)C(=O)CC(c1ccc(N(C)C)cc1)C2 (stereo not given)	Cycloheximide cs 14, Lassa entry inh inconclusive
Cc1ccc2nc(NC(=O)CSCC(=O)OCC(=O)c3ccc(Br)cc3)sc2c1	MARV entry inh 3.2µM, Cycloheximide cs 15, Lassa entry inh 7.9µM
O=C(Cn1c(=O)cnc2ccccc21)Nc1cccc(S(=O)(=O)N2CCOCC2)c1	none (no result: MARV entry inh, Cycloheximide cs, Shiga inhibitor, Lassa entry inh)
CCN(CC)c1ccc2cc(C(N)=O)c(=N)oc2c1	MARV entry inh inconclusive, Cycloheximide cs 41
CC1(C)Nc2ccccc2C(=O)N1c1ccccc1	Cycloheximide cs 19 (no result: Shiga inhibitor)

Assay outcomes (PubChem)
